# D1 antagonist: human D1 dopamine receptor antagonism. HEK293 TREx D1 cells, calcium flux, dopamine EC80; active compounds read low. 360,000 tested, 3.2% active. AID 504652. activity change, negative = inhibition, % at 10 µM; in the data active = activity change below about -30%; note: % is set by controls: 0 for no effect and ±100 for the full control effect
# Target sequence (P21728 whole entry, looked up): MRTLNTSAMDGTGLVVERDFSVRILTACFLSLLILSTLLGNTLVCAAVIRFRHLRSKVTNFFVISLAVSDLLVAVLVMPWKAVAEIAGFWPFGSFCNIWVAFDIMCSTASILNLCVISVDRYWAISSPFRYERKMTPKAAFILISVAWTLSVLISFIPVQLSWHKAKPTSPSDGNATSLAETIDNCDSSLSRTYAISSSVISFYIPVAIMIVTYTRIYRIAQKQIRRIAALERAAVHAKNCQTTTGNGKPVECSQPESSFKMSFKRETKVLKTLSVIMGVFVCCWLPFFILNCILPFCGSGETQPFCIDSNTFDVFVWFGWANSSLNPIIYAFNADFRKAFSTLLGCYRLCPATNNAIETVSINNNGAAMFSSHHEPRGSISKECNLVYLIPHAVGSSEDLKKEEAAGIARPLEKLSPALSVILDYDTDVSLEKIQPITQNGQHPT
#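 Using tetracycline-induced force-coupled D1 Hek293 cells and a calcium dye, signals were followed for 180 s after compound, then for 180 s after EC80 dopamine, to detect inhibitors.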
# D3 antag: antagonists of human D3 dopamine receptor | max response, negative = inhibition, % | P35462 | 360,000 tested, 2.5% active | D3R cells, DiscoveRx beta-arrestin luminescence, antagonist mode; active compounds read low; in the data active = max response below about -50%; note: % is set by controls: 0 for no effect and ±100 for the full control effect
#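 Cells plated overnight at 1500 cells/well, then exposed to library compounds with dopamine controls for 90 minutes at 37 degrees C. DiscoveRx reagent added for 30–60 minutes at room temperature; luminescence read, quantitative HTS format.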
# D3 ag: activates the human D3 dopamine receptor | P35462 | D3R DiscoveRx beta-arrestin cells, luminescence, 90 min | max activation, % | 410,000 tested, 0.58% active | AID 652048; in the data active = max activation above about 30%; note: 0% is about no effect
#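 Agonist mode: compounds and dopamine controls were applied to plated cells for 90 min at 37 degrees C after an overnight attachment at 1500 cells/well. Luminescent read-out followed 30 - 60 minutes at room temperature with DiscoveRx detection reagent.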
# D1 PAM: human D1 dopamine receptor positive modulation | P21728 | HEK293 TREx D1 cells, calcium flux, dopamine EC20 potentiation | potentiation, % at 10 µM | 360,000 tested, 0.036% active | AID 504651; in the data active = potentiation above about 30%; note: 0% is about no effect
# D1 ag: activates the human D1 dopamine receptor; HEK293 T-REx D1 cells, calcium flux, agonist mode; 360,000 tested, 1% active; AID 504660; activation, % at 2 µM; in the data active = activation above about 30%; note: 0% is about no effect
#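 Tetracycline-induced HEK293 TREx D1 cells, force-coupled to calcium signalling, were dye-loaded with a no-wash calcium kit. Compound was pin-added after a 10 s baseline. Fluorescence was read kinetically at 1 cycle/s for 180 s, with calcium rises flagged as agonism.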
# Numbers without * were called inactive; ? = inconclusive; · = not tested or not shown; ! = a repeat was not active. Hits are enriched below; roughly 6.1% of the tested compounds scored in any of these assays.
SMILES,D1 antagonist,D3 antag,D3 ag,D1 PAM,D1 ag
COc1ccccc1N(CC(=O)NCCSCc1ccc(Cl)cc1)S(C)(=O)=O,-58*!,2,-4,-7,6
O=C(NC(=S)NNC(=O)c1ccco1)c1ccc(Br)cc1,5,0,15,-3,47*
O=C(NCCc1ccccc1)C1Cc2c(-c3ccccc3)ccnc2O1 (stereo unspecified),·,-67*,-10,·,·
CCOC(=O)Cc1ccc(NC(=O)N2CCC(CN3CCCCCC3)CC2)cc1,1,·,0,6,-1
COc1cccc(C(C(=O)NC2CCCC2)N(Cc2ccco2)C(=O)c2ccco2)c1OC (stereo unspecified),-37*,-65*,0,-5,0
CCC(=O)N1CCc2cc(S(=O)(=O)NC(Cc3ccccc3)C(=O)Nc3ccc(C)cc3)ccc21 (stereo unspecified),0,·,-4,0,5
CC(=O)OCC(=O)c1c[nH]c2ccccc12,11,0,2,-6,0
COc1ccc(NC(=O)CCCN(C)S(=O)(=O)c2ccc(C)cc2)cc1,-60*,-17,-11,-9,4
CCOC(=O)CSc1nnc(CNc2cccc(Cl)c2)n1-c1ccccc1,-16,-8,1,1,17
O=C(NCCCN1CCN(c2ccc(F)cc2)CC1)c1ccc2nc(CCc3ccccc3)oc2c1,-3,·,-1,-5,15
O=C(CN1C(=O)C2CCCCC2C1=O)Nc1nc(-c2ccc(F)cc2)cs1 (stereo unspecified),-3,7,3,-5,2
CCc1ccc(NC(=O)CN2C(=O)C3(SCC(=O)N3c3ccccc3)c3ccccc32)cc1 (stereo unspecified),-5,·,-13,-1,0
Cc1ccc2nc(NCCc3ccc(Cl)cc3)c3nncn3c2c1,-61*!,-23,-1,-4,2
CC(C)C[C@@H](CSc1ccc(Br)cc1)N1CCN(CC(C)C)CCC1=O,4,-50*,-43,0,4
Cc1ccc(NC(=O)CSc2nc(-c3ccco3)nc3cc(=O)[nH]n23)cc1C,7,·,-9,-2,4
CN(C(=O)Cn1cnc2onc(-c3ccc(F)cc3)c2c1=O)c1ccccc1Cl,-7,·,-11,-2,2
COCCNC(=O)C1(C)Cc2c(-c3ccc(NC(C)=O)cc3)ccnc2O1 (stereo unspecified),·,-2,-11,·,·
CC(C)Sc1ncc(Cl)c(C(=O)Nc2ccc(S(=O)(=O)N3CCCCC3)cc2)n1,-6,·,5,4,1
COc1cc(NC(=O)C2CCN(S(=O)(=O)c3ccc4c(c3)oc(=O)n4C)CC2)cc(OC)c1,-1,·,-9,-1,5
COc1cccc(C(=O)N/N=C(/c2ccccc2)c2ccccn2)c1,-62*,-30,-4,-2,4
N#C/C(=N\Nc1cccc(Cl)c1)C(=O)c1ccccc1,-16,-86*,7,-4,17
CCOC(=O)c1cnc2c(C)c(Cl)ccc2c1Nc1ccc(N2CCOCC2)cc1,4,·,0,0,3
CCC1=NN2C(=N)/C(=C\c3ccc(SCc4ccco4)o3)C(=O)N=C2S1,7,0,-2,-9,38*
CCCCCCc1cc2cc(C(=O)OCC)c(=O)oc2cc1O,-1,5,4,3,16
COC(=O)NC1c2ccccc2Oc2ccc(C)cc21 (stereo unspecified),6,9,-3,0,19
SMILES,D1 antagonist,D3 antag,D3 ag,D1 PAM,D1 ag
C=CCc1ccc(OCCCCN2CC(C)OC(C)C2)c(OC)c1 (stereo unspecified),-22,-69*,-6,1,1
COc1cc(/C=C(\C#N)c2nc3ccc(C)cc3[nH]2)cc([N+](=O)[O-])c1O,-5,?,-8,1,0
CC(=O)c1cccc(-c2ccnc3c2CC(C(=O)NCc2ccc(N4CCN(C)CC4)cc2)O3)c1 (stereo unspecified),·,3,-14,·,·
Cc1ccc(CSCCNC(=O)CN(c2cccc(C)c2C)S(=O)(=O)c2ccccc2)cc1,-6,·,-1,-1,17
O=C(Nc1ccc(N2CCN(C(=O)c3ccccc3)CC2)cc1)c1ccc([N+](=O)[O-])o1,-8,-56*,-16,-6,2
FC(F)(F)c1cccc(Nc2c3c(nc4ccc(Cl)cc24)CCC3)c1,-32*,·,1,-1,5
